# Source: PubChem BioAssay (EPA / NIEHS)
# Active and inactive are the calls of the source. Rule for the calls: active = hit-call score of the fitted dose curve at least 0.9, where 1 is the maximum; inactive = score below 0.9.
# Target: CCAAT/enhancer-binding protein beta (Homo sapiens) (UniProt P17676)
# Experiment: ATG_C_EBP_CIS: Attagene CIS-FACTORIAL HepG2 Assay for human CCAAT/Enhancer Binding Protein (C/EBP) beta (AID 2282927)
# Settings: HepG2 Attagene cis-factorial transcription factor reporter; actives raise or lower the signal
# Protocol: ATG_CIS is a cell-based, multiplexed-readout assay that uses HepG2, a human liver cell line, with measurements taken at 24 hours after chemical dosing in a 24-well plate.ATG_C_EBP_CIS is one of 52 assay component(s) measured or calculated from the ATG_CIS assay. It is designed to make measurements of mRNA induction, a form of inducible reporter, as detected with fluorescence intensity signals by Reverse transcription polymerase chain reaction (RT-PCR) and Capillary electrophoresis technology.Data from the assay component ATG_C_EBP_CIS was analyzed into 1 assay endpoint. This assay endpoint, ATG_C_EBP_CIS, was analyzed with bidirectional fitting relative to DMSO as the negative control and baseline of activity. Using a type of inducible reporter, measures of mRNA for gain or loss-of-signal activity can be used to understand the reporter gene at the transcription factor-level as they relate to the gene CEBPB. Furthermore, this assay endpoint can be referred to as a primary readout, because this assay has produced multiple assay endpoints where this one serves a reporter gene function. To generalize the intended target to other relatable targets, this assay endpoint is annotated to the dna binding intended target family, where the subfamily is basic leucine zipper.
# Human liver HepG2 cells are transiently transfected with multiple reporter transcription units (MRTUs) in 6-well plates using FuGene 6 reagent (Roche; 3 ml FuGene/1 mg DNA). The MRTU constructs are regulated by a cis-regulating element (promoter). […] A major difference between the CIS and TRANS system is that in CIS activities of endogenous TFs are measured, whereas the TRANS assay evaluates changes in activities of exogenous, chimeric NR-Gal4 proteins. […] At the end of 24 hour incubation, total RNA was isolated using TriZol reagent (Invitrogen). The isolated RNA is then reverse-transcribed using oligo(dT) primer and Mo-MLV reverse transcriptase (Invitrogen) with DNAse I (Ambion) treatment for 30 min. The one-tenth of the produced cDNA was amplified by PCR using Taq DNA polymerase (Invitrogen) and two reporter sequence-specific primers. The PCR products were fluorescently labeled by primer extension with 6-arboxyfluorescein (6-FAM) 5'-labeled reporter sequence-specific primer (2 min at 95 C, 20 s at 68 C and 10 min at 72 C) and these products were digested with 5U of HpaI (New England Biolabs) for 2h at 37 C. The fragments were purified using Qiaquick PCR columns (Qiagen), analyzed on an ABI 3130xL genetic analyzer (Applied Biosystems) with peak positions identified by using a set of X-rhodamine (ROX)-labeled MapMarker1000 molecular weight standards (BioVentures). The raw capillary electrophoresis data was processed using Attagraph software (Attagene).
# CCAAT/enhancer-binding protein beta (Homo sapiens), sequence (P17676 whole entry, looked up): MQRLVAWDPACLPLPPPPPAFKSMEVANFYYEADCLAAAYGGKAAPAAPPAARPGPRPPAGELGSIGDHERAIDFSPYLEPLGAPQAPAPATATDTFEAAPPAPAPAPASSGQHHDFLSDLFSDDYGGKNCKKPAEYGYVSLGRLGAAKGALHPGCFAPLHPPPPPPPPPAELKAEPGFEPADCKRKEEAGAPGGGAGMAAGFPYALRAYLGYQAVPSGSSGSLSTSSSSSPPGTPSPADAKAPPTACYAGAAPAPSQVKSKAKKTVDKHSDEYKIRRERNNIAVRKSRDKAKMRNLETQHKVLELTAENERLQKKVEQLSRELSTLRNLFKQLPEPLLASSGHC
SMILES,outcome,AC50
C=C(C)C(=O)OCCOC(=O)CC(C)=O,inactive,
CCCCCCCCC,inactive,
CC(C)C[C@H]1C(=O)N2CCC[C@H]2[C@]2(O)O[C@](NC(=O)[C@@H]3C=C4c5cccc6[nH]c(Br)c(c56)C[C@H]4N(C)C3)(C(C)C)C(=O)N12,inactive,
CC(CCO)CCc1ccccc1 (stereo not given),inactive,
CCCCCCCCCCCCCC(=O)O,inactive,
CCCOCC(C)O (stereo not given),inactive,
O=c1oc(=O)c2cc3c(=O)oc(=O)c3cc12,inactive,
CCC(C(=O)NC(N)=O)c1ccccc1 (stereo not given),inactive,
O=[N+]([O-])c1ccc(C=Cc2ccc([N+](=O)[O-])cc2S(=O)(=O)O)c(S(=O)(=O)O)c1,inactive,
CC(=O)C(C)=O,inactive,
C=C(C)[C@@H]1CCC2=CC(=O)C[C@@H](C)[C@]2(C)C1,inactive,
CCCC(C)C=O (stereo not given),inactive,
COC(=O)C1=C(C)NC(C)=C(C(=O)OCCN(C)Cc2ccccc2)C1c1cccc([N+](=O)[O-])c1 (stereo not given),,15.5 µM (active)
O=C(O)c1ccc(C(=O)O)cc1,inactive,
O=C(O)COCCN1CCN(C(c2ccccc2)c2ccc(Cl)cc2)CC1 (stereo not given),inactive,
O=CCCc1ccccc1,inactive,
CC1(C)CCC(C)(C)c2cc(C(=O)Nc3ccc(C(=O)O)cc3)ccc21,inactive,
COc1cc2ncnc(Nc3cccc(Cl)c3)c2cc1OC,inactive,
O=C(O)c1cn(C2CC2)c2cc(N3CCNCC3)c(F)cc2c1=O,inactive,
Clc1cccc(Cl)n1,inactive,

SMILES,outcome,AC50
O=C1CCCCCCCCCCCCCCO1,inactive,
O=c1[nH]c(=O)n([C@H]2CCCO2)cc1F,inactive,
CC(=O)OCCC(C)CC(C)(C)C (stereo not given),inactive,
NC(N)=NC(=O)c1nc(Cl)c(N)nc1N,inactive,
CCC(=O)OCCC(C)CCC=C(C)C (stereo not given),inactive,
NC(=O)NC1NC(=O)NC1=O (stereo not given),inactive,
O=C(O)c1cccc([N+](=O)[O-])c1,inactive,
CC(C)(N)CO,inactive,
CCCCCCCCCCN,inactive,
c1ccc(CCCc2ccccn2)cc1,inactive,
C=CC(C)(O)CCC=C(C)CCC=C(C)C (stereo not given),,137 µM (active)
C=C(C)C(=O)O,inactive,
CCCCCC(CO)CCC (stereo not given),inactive,
COc1ccc(OC)c(OC)c1,inactive,
COC(=O)Cc1cccc2ccccc12,inactive,
CCCc1ccccc1O,inactive,
CC(C)(CO)[N+](=O)[O-],inactive,
O=C1CCc2ccccc2O1,inactive,
Cc1cccc(C)c1C,inactive,
Cc1c(N(C)C)c(=O)n(-c2ccccc2)n1C,inactive,
